# Out of some 290,000 compounds screened, about 570 (0.2%) were called active. About 1% were inconclusive and are not listed. Cut-off read from the data, not from the text of the source: active = inhibition mostly above about 51% (no sharp cut-off); inconclusive = no clear call, values can overlap the other calls; inactive = mostly below about 53%. The entries come from a sample that favours actives as a whole.
# Target: Voltage-dependent N-type calcium channel subunit alpha-1B (Homo sapiens) (UniProt Q00975)
# Experiment: inhibitors of Mint1-CaV2.2 protein interaction, biochemical, HTRF (AID 2073)
# Conditions: at 20 µM, stronger effect = higher value
# [1] = measured here: average of repeat tests
# Voltage-dependent N-type calcium channel subunit alpha-1B (Homo sapiens), sequence (Q00975 whole entry, looked up): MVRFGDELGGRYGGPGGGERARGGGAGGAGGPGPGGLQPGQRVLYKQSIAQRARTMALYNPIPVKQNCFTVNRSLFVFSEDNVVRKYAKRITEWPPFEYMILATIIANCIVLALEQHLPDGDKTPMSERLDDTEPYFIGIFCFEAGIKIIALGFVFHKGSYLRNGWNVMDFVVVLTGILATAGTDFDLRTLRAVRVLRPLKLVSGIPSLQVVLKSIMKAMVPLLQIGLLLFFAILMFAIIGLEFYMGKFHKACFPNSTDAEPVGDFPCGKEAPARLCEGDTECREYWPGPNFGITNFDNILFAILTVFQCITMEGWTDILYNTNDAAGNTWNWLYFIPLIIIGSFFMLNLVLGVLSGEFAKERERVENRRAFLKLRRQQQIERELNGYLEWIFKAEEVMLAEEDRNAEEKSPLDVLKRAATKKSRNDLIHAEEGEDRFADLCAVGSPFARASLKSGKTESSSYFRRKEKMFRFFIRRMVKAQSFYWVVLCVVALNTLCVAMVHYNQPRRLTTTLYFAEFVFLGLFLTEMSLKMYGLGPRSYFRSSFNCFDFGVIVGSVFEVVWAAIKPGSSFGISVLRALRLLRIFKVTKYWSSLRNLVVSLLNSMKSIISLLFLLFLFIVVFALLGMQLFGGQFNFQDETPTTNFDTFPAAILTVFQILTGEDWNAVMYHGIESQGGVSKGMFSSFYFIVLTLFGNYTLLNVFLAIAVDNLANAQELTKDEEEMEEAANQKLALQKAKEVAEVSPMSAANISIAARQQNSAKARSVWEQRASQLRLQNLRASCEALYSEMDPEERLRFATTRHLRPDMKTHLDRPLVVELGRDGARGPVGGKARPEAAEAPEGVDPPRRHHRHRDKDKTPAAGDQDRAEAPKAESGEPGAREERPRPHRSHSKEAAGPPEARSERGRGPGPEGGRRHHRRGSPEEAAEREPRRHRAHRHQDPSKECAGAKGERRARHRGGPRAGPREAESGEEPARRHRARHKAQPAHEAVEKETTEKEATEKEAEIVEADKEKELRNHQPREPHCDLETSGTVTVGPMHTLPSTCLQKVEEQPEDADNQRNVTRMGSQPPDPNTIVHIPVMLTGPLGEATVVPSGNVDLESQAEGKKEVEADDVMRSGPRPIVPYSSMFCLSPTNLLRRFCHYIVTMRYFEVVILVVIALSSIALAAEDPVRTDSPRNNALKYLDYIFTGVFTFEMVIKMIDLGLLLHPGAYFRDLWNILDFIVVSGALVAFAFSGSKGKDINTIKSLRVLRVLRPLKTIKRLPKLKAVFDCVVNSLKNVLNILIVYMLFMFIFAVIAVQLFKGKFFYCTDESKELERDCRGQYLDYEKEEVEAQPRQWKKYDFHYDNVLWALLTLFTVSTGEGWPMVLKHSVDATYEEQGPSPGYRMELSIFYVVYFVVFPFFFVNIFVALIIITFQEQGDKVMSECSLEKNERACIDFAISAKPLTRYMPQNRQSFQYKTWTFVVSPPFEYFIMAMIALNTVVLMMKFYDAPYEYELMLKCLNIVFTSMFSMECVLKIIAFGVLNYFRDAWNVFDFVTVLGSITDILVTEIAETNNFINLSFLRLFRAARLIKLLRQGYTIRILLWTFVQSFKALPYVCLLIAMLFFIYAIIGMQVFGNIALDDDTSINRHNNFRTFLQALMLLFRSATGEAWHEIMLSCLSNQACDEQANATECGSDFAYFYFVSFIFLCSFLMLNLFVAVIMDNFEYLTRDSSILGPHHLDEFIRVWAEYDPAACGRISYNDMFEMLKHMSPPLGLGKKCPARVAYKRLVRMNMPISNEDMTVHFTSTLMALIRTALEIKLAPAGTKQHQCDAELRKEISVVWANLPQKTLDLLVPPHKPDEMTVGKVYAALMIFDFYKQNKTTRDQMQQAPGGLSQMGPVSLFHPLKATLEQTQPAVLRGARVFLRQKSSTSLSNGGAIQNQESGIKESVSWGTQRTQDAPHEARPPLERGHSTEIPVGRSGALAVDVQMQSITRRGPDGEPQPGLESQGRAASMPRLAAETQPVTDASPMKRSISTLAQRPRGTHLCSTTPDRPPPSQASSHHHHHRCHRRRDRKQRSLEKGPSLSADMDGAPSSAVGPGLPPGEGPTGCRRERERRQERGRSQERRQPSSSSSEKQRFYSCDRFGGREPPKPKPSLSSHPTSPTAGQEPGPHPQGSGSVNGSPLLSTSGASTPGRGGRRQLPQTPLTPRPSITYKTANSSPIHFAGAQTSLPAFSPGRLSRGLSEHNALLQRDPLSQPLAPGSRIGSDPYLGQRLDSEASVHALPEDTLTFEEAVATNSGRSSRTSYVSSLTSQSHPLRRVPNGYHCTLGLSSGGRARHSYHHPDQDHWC
SMILES,inhibition,inhibition [1]
CC(C)[C@@]1(NC(=O)[C@@H]2C=C3c4cccc5[nH]cc(c45)C[C@H]3N(C)C2)O[C@@]2(O)[C@@H]3CCCN3C(=O)[C@H](Cc3ccccc3)N2C1=O,66.3% (active),
COc1ccc(Cl)cc1N=Cc1c(O)n(C)c(=O)n(C)c1=O,15.7% (inactive),
COc1ccc(CC[n+]2cc(/N=C(\C)[O-])on2)cc1OC,11.6% (inactive),
COc1cc2c(c(OC)c1)C(=O)OC(C)CCCC(=O)CCCCC2 (stereo not drawn),7.1% (inactive),
Cc1c(C=C2C(=O)N(C)C(=S)N(C)C2=O)c2ccccc2n1CC(=O)NCC1CCCO1 (stereo not drawn),-5.7% (inactive),
Cc1cc(/C=C2\C(=O)NC(=O)N(C)C2=O)c(C)n1-c1ccc2c(c1)OCO2,0.4% (inactive),
CSc1nc(N)c(N=Nc2ccc([As](=O)(O)O)cc2)c(=O)[nH]1,58.9% (active),
CCCCC/C=C\C/C=C\C/C=C\C/C=C\CCCC(=O)Nc1ccc(O)cc1,51% (active),
O=C1CC(=O)N(c2cccc(Br)c2)C(=O)N1,3.7% (inactive),
CCN(CC)C(=O)c1ccc(NC(=O)CCCSc2ccccc2)cc1,-3.4% (inactive),
CC(C)[C@H]1C(=O)N2CCC[C@H]2[C@]2(O)O[C@](NC(=O)[C@@H]3C=C4c5cccc6[nH]cc(c56)C[C@H]4N(C)C3)(C(C)C)C(=O)N12,69.1% (inactive),26.9%
C[n+]1ccc(-c2ccncc2)cc1,6.3% (inactive),
O=C(O)CCn1cc(C=C2C(=O)NC(=O)NC2=O)c(-c2cc3ccccc3oc2=O)n1,42.3% (inactive),
CCc1ccc(N2C(=O)NC(=O)/C(=C/c3cccn3CCOc3ccc(C)cc3)C2=O)cc1,17.5% (inactive),
NP(=O)(OCCCc1ccccc1)Oc1ccc(Cl)cc1 (stereo not drawn),2.9% (inactive),
CN(C)C(=S)SSC(=S)N(C)C,78% (active),
CNC(=S)N(C)CCc1cc2c(c(OC)c1C=C1C(=O)NC(=O)NC1=O)OCO2,50.6% (active),
CC(C)n1c(=O)c(C=Nc2ccc(Cl)cc2)c(O)n(Cc2ccco2)c1=O,63.2% (inactive),17.6%
CN1C(=O)C(=Cc2ccc(OCCN(C)c3ccccn3)cc2)C(=O)N(C)C1=O,3.3% (inactive),
CC(C)n1c(=O)c(C=Nc2ccc(Br)cc2)c(O)n(Cc2ccco2)c1=O,59.1% (active),
COc1ccc(N=Nc2c(O)[nH]c(=S)[nH]c2=O)cc1,-13.3% (inactive),
CC(=O)N1CCN(Cc2ccc(Cl)nc2)CC1,5.2% (inactive),
Cc1cc(C=C2C(=O)NC(=O)NC2=O)c(C)n1-c1ccc2c(c1)OCO2,16.8% (inactive),
O=C1NC(=O)N(Cc2ccc(F)cc2)C(=O)/C1=C/c1cccs1,29.5% (inactive),
Cc1oc(-c2ccccc2)nc1CN1C(=O)CN=C(c2ccccc2)c2ccccc21,-1.1% (inactive),
CCOP(=O)(OCC)/C(C#N)=C/c1ccc(Br)cc1,3.7% (inactive),
C=CCN1C(=O)/C(=C/c2cccs2)C(=O)NC1=S,-17.9% (inactive),
O=C1C2(c3ccccc3)CN3CN(C2)CC1(c1ccccc1)C3,-5.2% (inactive),

SMILES,inhibition,inhibition [1]
O=C(O)CCn1cc(C=C2C(=O)NC(=S)NC2=O)c(-c2cccc(Br)c2)n1,75.7% (active),
C=Cn1ccnc1P(=S)(c1ccc(Cl)cc1)c1nccn1C=C,4.2% (inactive),
CCc1ccc(/C=C(/C#N)C(N)=S)cc1,84.5% (active),
O=c1[nH]c(=S)n(-c2ccccc2Cl)c(O)c1C=NCCN1CCNCC1,-0.4% (inactive),
COc1cc(Br)c(CNCCc2ccc3c(c2)OCO3)cc1OC,-3.9% (inactive),
CC(C)CC(NC(=O)C1CCCCC1)C(=O)N1CCC2(CC1)OCCO2 (stereo not drawn),-0.4% (inactive),
O=C(O)CCn1cc(C=C2C(=O)NC(=O)NC2=O)c(-c2ccc(Br)cc2)n1,11.7% (inactive),
COc1ccc(-n2c(/C=C/c3ccc(O)c(O)c3)nc3ccccc3c2=O)cc1,40.5% (inactive),
CC(C)n1c(=O)c(C=Nc2ccc(F)cc2)c(O)n(Cc2ccco2)c1=O,14.1% (inactive),
CC(C)C[C@H]1C(=O)N2CCCC2[C@]2(O)O[C@](NC(=O)[C@@H]3C=C4c5cccc6[nH]cc(c56)CC4N(C)C3)(C(C)C)C(=O)N12 (stereo partly drawn),67.7% (inactive),31.4%
Cc1ccc(NC(=O)c2cn(CCC#N)nc2-c2ccc3c(c2)OCCO3)c([N+](=O)[O-])c1,-4.2% (inactive),
COc1cccc(-n2c(/C=C/c3ccc(O)c(O)c3)nc3ccccc3c2=O)c1,62.6% (active),
O=C(Cc1ccc(Br)cc1)N1CCN(Cc2ccccc2)CC1,9.2% (inactive),
O=[As](O)(O)c1ccc(N=Nc2ccc(O)cc2)cc1,15.6% (inactive),
COc1c(C=C2C(=O)NC(=O)NC2=O)c(CCN(C)C(=O)c2ccccc2)cc2c1OCO2,15.8% (inactive),
N#CC(C#N)=Cc1ccc(C=C(C#N)C#N)cc1,19.1% (inactive),
Cc1cc(C=C2C(=O)NC(=S)NC2=O)c(C)n1-c1ccc2c(c1)OCO2,53.2% (active),
CN(C)P1(N(C)C)=NC(C(F)(F)F)=NC(C(F)(F)F)=N1,2.9% (inactive),
CNC(=S)N(C)CCc1cc2c(c(OC)c1/C=C1/C(=O)NC(=O)N(C)C1=O)OCO2,6.3% (inactive),
O=C(CN1CC(c2ccccc2)CC1=O)NCc1ccc(F)cc1 (stereo not drawn),-3.7% (inactive),
CCCCCCn1c(O)c(C=NCCN2CCOCC2)c(=O)[nH]c1=O,-1.8% (inactive),
O=c1c2ccccc2nc(/C=C/c2ccc(O)c(O)c2)n1-c1ccccc1,33.3% (inactive),
O=C1NC(=S)N(Cc2ccco2)C(=O)/C1=C\c1cccs1,76.9% (active),
O=C1NC(=O)C(CCc2ccncc2)(CCc2ccccn2)C(=O)N1c1ccc(Br)cc1 (stereo not drawn),16.2% (inactive),
CN1CCN(C(=O)Cc2ccccc2)CC1,5.6% (inactive),
O=C1/C(=C\c2ccc([N+](=O)[O-])cc2)N2CCC1CC2,-2.4% (inactive),
CCC(=O)Nc1ccccc1,-4.1% (inactive),

# Source: PubChem BioAssay AID2073 (Sanford-Burnham Center for Chemical Genomics, 2009)
